# Experimental data reported in PubChem BioAssay (EPA / NIEHS).
# Records with an inconclusive call do not appear. Calls of active or inactive are those of the source. How the source made its calls, unless noted: active means hit-call score of the fitted dose curve at least 0.9, where 1 is the maximum; inconclusive means response in the unintended direction; inactive means score below 0.9.
# Tests used:
# [1] = system: Sodium/Iodide Symporter (NIS), SLC5A5 (gene 6528); assay: CPHEA_Stoker_NIS_Inhibition_RAIU: CPHEA's Radioactive Iodide Uptake (RAIU) Assay for Sodium/Iodide Symporter (NIS) Inhibition, Stoker and Laws Labs (AID 2283841)
# Summary of the method: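 Test chemicals, six concentrations from 0.001 to 100uM in 0.5% DMSO, were co-incubated with carrier-free 125I (final 329pM) on hNIS-HEK293T-EPA monolayers in pH 7.4 HEPES-buffered HBSS. Plates stood 2 hours at room temperature, then were washed cold and counted.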
# [2] = CPHEA_Stoker_NIS_Cytotoxicity: Cytotoxicity Assessment for CPHEA's Radioactive Iodide Uptake (RAIU) Assay for Sodium/Iodide Symporter (NIS) Inhibition, Stoker and Laws Labs (AID 2283897);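 on AC50: active means loss of ATP signal versus DMSO meaning cytotoxicity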
# Summary of the method: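 Viability in hNIS-HEK293T-EPA cells is scored as a drop in luciferase-detected ATP following 2-hour room-temperature exposure (0.001–100uM; triplicate wells, three cell passages), with DMSO as negative control.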
# [3] = CEETOX_H295R_OHPREG_noMTC: CeeTox H295R High-throughput Steroidogenesis Assay for OH-Pregnenolone (OHPREG), maximum tolerated concentration (MTC) filtered results only (AID 2283912; active means hit-call score of the fitted dose curve at least 0.9, where 1 is the maximum; inactive means score below 0.9); conditions: actives raise or lower the signal
# Summary of the method: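 Steroidogenesis in H295R cells (OECD 456, modified): after 48 h forskolin priming and 48 h chemical treatment, secreted 17alpha-hydroxypregnenolone is measured by HPLC-MS/MS. Activity is fitted in both directions against DMSO; concentrations are not filtered by MTT-based MTC.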
# [4] = CEETOX_H295R_OHPROG_noMTC: CeeTox H295R High-throughput Steroidogenesis Assay for OH-Progesterone (OHPROG), maximum tolerated concentration (MTC) filtered results only (AID 2283914; active means hit-call score of the fitted dose curve at least 0.9, where 1 is the maximum; inactive means score below 0.9); conditions: actives raise or lower the signal
# Summary of the method: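 Forskolin 10 uM, 48 h prestim → test cmpd in DMSO (0.1% final), 48 h → medium MTBE extraction → LC-MS/MS quant of 17alpha-OH-progesterone. Bidirectional fit vs DMSO; no MTT-based MTC filtering.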
# [5] = CEETOX_H295R_ANDR_noMTC: CeeTox H295R High-throughput Steroidogenesis Assay for Androstenedione (ANDR), maximum tolerated concentration (MTC) filtered results only (AID 2283915; active means hit-call score of the fitted dose curve at least 0.9, where 1 is the maximum; inactive means score below 0.9); conditions: actives raise or lower the signal
# Summary of the method: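 H295R cells, passage 10 or below, prestimulated 48 h with 10 uM forskolin, then exposed 48 h to chemical in 0.1% DMSO. Medium androstenedione extracted with MTBE, quantified by HPLC-MS/MS; concentrations not MTC-filtered; bidirectional fit versus DMSO.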
# [6] = CEETOX_H295R_ESTRADIOL_noMTC: CeeTox H295R High-throughput Steroidogenesis Assay for Estradiol, maximum tolerated concentration (MTC) filtered results only (AID 2283919; active means hit-call score of the fitted dose curve at least 0.9, where 1 is the maximum; inactive means score below 0.9); conditions: actives raise or lower the signal
# Summary of the method: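 H295R human adrenal cells pre-stimulated 48 h with 10 uM forskolin, then exposed 48 h to chemical (0.1% DMSO final). Estradiol in medium measured by HPLC-MS/MS after MTBE extraction and dansyl derivatization; bidirectional fit versus DMSO, concentrations not MTT-filtered.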
# [7] = CEETOX_H295R_PROG_noMTC: CeeTox H295R High-throughput Steroidogenesis Assay for Progesterone (PROG), maximum tolerated concentration (MTC) filtered results only (AID 2283920; active means hit-call score of the fitted dose curve at least 0.9, where 1 is the maximum; inactive means score below 0.9); conditions: actives raise or lower the signal
# Summary of the method: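 H295R cells; forskolin 10 uM x 48 h prestim; test cpd 48 h, 0.1% DMSO final; media progesterone via LC-MS/MS; bidirectional fit vs DMSO; no MTT-based MTC filter applied.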
# [8] = CEETOX_H295R_ESTRONE_noMTC: CeeTox H295R High-throughput Steroidogenesis Assay for Estrone, maximum tolerated concentration (MTC) filtered results only (AID 2283921; active means hit-call score of the fitted dose curve at least 0.9, where 1 is the maximum; inactive means score below 0.9); conditions: actives raise or lower the signal
# Summary of the method: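 H295R cells prestimulated 48 h with 10 uM forskolin, then exposed 48 h to chemical in 0.1% DMSO; medium estrone measured by HPLC-MS/MS after MTBE extraction and dansyl derivatization, fitted bidirectionally versus DMSO without MTT-based MTC filtering.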
# [9] = CEETOX_H295R_TESTO_noMTC: CeeTox H295R High-throughput Steroidogenesis Assay for Testosterone (TESTO), maximum tolerated concentration (MTC) filtered results only (AID 2283924; active means hit-call score of the fitted dose curve at least 0.9, where 1 is the maximum; inactive means score below 0.9); conditions: actives raise or lower the signal
# Description: CEETOX_H295R is a cell-based, multiplexed-readout assay that uses H295R, a human adrenal gland cell line, with measurements taken at 48 hours after chemical dosing in a 96-well plate.CEETOX_H295R_TESTO_noMTC is one of 12 assay component(s) measured or calculated from the CEETOX_H295R assay (11 hormones and 1 viability assay). It is designed to make measurements of hormone induction, a form of inducible reporter, as detected with absorbance signals by HPLC-MS-MS technology. The concentrations for these components have not been pre-filtered for the maximum tolerated concentration (MTC) based on the MTT assay (_noMTC).Data from the assay component CEETOX_H295R_TESTO_noMTC was analyzed into 1 assay endpoint. This assay endpoint, CEETOX_H295R_TESTO_noMTC, was analyzed with bidirectional fitting relative to DMSO as the negative control and baseline of activity. […]
# Cell culture and media preparation procedures were conducted in accordance with OECD Test No. 456 guidelines, with minor modifications. […] For steroid quantification, media samples were shipped to OpAns, LLC (Durham, NC) on dry ice, and samples were thawed to room temperature prior to liquid-liquid extraction. […] Steroid hormones were separated by HPLC, eluted using a reverse phase C18 gradient with electrospray positive ionization, followed by quantification by tandem mass spectrometry (MS/MS). […]
# [10] = target: PGR (gene 5241) (UniProt P06401); assay: TOX21_PR_BLA_Followup_Agonist_ratio: Tox21 HEK293 Progesterone Receptor (PR) Agonism Beta-lactamase Follow-Up Assay, Ratio (AID 2283933)
# Sequence of PGR (gene 5241) (P06401 whole entry, looked up): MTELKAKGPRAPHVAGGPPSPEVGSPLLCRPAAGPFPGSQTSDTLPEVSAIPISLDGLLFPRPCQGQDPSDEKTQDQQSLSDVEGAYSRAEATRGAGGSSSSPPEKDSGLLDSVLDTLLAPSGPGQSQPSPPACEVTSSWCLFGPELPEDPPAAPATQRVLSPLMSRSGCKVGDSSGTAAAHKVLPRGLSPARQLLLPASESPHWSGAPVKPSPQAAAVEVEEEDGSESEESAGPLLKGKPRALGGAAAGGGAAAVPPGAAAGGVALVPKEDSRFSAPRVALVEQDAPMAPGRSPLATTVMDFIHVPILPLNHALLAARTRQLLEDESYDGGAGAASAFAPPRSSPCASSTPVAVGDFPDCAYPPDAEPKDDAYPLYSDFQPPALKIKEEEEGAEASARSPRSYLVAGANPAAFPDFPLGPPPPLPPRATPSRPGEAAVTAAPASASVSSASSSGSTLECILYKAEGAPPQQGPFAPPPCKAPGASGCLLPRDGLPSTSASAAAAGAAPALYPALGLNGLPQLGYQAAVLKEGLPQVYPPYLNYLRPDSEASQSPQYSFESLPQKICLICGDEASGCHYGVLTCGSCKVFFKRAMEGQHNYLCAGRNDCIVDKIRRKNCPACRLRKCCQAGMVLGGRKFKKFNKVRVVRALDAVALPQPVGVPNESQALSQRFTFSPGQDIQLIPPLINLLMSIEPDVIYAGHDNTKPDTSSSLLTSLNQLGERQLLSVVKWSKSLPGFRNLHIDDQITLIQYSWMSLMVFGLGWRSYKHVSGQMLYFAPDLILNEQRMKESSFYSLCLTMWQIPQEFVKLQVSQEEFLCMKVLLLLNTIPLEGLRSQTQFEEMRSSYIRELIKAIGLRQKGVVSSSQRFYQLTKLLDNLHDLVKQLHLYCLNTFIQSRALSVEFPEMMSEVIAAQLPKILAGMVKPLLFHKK
# Summary of the method: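 HEK293T PR-UAS-bla, 2% CS-FBS; 6 hr preincubation, cpd/DMSO pinned, 16 hr 37C/5% CO2; LiveBLAzer B/G 2 hr RT; FRET ch2/ch1 ratio, agonist direction vs DMSO. Viability by CellTiter-Glo in same wells.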
smiles,measurement,setting,value
CCOc1cc(C(C)(C)C)ccc1C1COC(c2c(F)cccc2F)=N1 (stereo unspecified),AC50,[1],1.21 µM (active)
same,outcome,[2],inactive
CC(C)Oc1cccc(NC(=O)c2ccccc2C(F)(F)F)c1,outcome,[1],inactive
same,outcome,[2],inactive
C=CCOC(=O)C(C)(C)OC(=O)c1cc(-n2c(=O)cc(C(F)(F)F)n(C)c2=O)ccc1Cl,outcome,[1],inactive
same,outcome,[2],inactive
Clc1cccc(C(Cl)(Cl)Cl)n1,outcome,[1],inactive
same,outcome,[2],inactive
CC1(C)C(C=C(Cl)Cl)C1C(=O)OC(C#N)c1cccc(Oc2ccccc2)c1 (stereo unspecified),outcome,[1],inactive
same,outcome,[2],inactive
CCOC(=O)C(C)OC(=O)c1cc(Oc2ccc(C(F)(F)F)cc2Cl)ccc1[N+](=O)[O-] (stereo unspecified),outcome,[1],inactive
same,outcome,[2],inactive
COP(=S)(OC)Oc1ccc([N+](=O)[O-])c(C)c1,outcome,[1],inactive
same,outcome,[2],inactive
OC(c1ccc(Cl)cc1)(c1ccc(Cl)cc1)C(Cl)(Cl)Cl,AC50,[1],30.2 µM (active)
same,AC50,[2],50 µM (active)
CCN(CC)c1nc(C)cc(OP(=S)(OC)OC)n1,outcome,[1],inactive
same,outcome,[2],inactive
CCCCC(C#N)(Cn1cncn1)c1ccc(Cl)cc1 (stereo unspecified),outcome,[2],inactive
COC(=O)c1c(C(F)F)nc(C(F)(F)F)c(C2=NCCS2)c1CC(C)C,outcome,[1],inactive
same,outcome,[2],inactive
same,outcome,[3],inactive
same,AC50,[4],7.98 µM (active)
same,outcome,[5],inactive
same,outcome,[6],inactive
same,AC50,[7],13.8 µM (active)
same,outcome,[8],inactive
same,outcome,[9],inactive
COP(=S)(OC)SCn1nnc2ccccc2c1=O,outcome,[1],inactive
same,outcome,[2],inactive
CCCCOCN(C(=O)CCl)c1c(CC)cccc1CC,outcome,[1],inactive
same,outcome,[2],inactive
O=C(Nc1ccccc1-c1ccc(Cl)cc1)c1cccnc1Cl,outcome,[1],inactive
same,outcome,[2],inactive
CCCCC(O)(Cn1cncn1)c1ccc(Cl)cc1Cl (stereo unspecified),outcome,[1],inactive
same,outcome,[2],inactive
CC1(C)C(C(=O)OC(C#N)c2cccc(Oc3ccccc3)c2)C1(C)C (stereo unspecified),outcome,[1],inactive
same,outcome,[2],inactive
Nc1c(Cl)c(Cl)nc(C(=O)O)c1Cl,outcome,[1],inactive
same,outcome,[2],inactive
O=C1C2CC=CCC2C(=O)N1SC(Cl)(Cl)Cl (stereo unspecified),AC50,[1],36 µM (active)
same,outcome,[2],inactive
CC1(C)CON(Cc2ccccc2Cl)C1=O,outcome,[1],inactive
same,outcome,[2],inactive
CCN(CC)C(=O)C(C)Oc1cccc2ccccc12 (stereo unspecified),outcome,[1],inactive
same,outcome,[2],inactive
N#Cc1c[nH]cc1-c1cccc2c1OC(F)(F)O2,outcome,[1],inactive
same,outcome,[2],inactive
CC(C)N1C(=O)N(c2ccccc2)CSC1=NC(C)(C)C,AC50,[1],27.8 µM (active)
same,AC50,[2],40.8 µM (active)
C=C(C)CN(CC)c1c([N+](=O)[O-])cc(C(F)(F)F)cc1[N+](=O)[O-],AC50,[1],5.45 µM (active)
same,AC50,[2],9.92 µM (active)
CCNP(=S)(OC)O/C(C)=C/C(=O)OC(C)C (stereo unspecified),outcome,[1],inactive
same,outcome,[2],inactive
CCOP(=S)(OCC)Oc1nc(Cl)n(C(C)C)n1,outcome,[1],inactive
same,outcome,[2],inactive
CSC(=O)c1c(C(F)F)nc(C(F)(F)F)c(C(=O)SC)c1CC(C)C,outcome,[1],inactive
same,outcome,[2],inactive
COc1ccc(-c2ccccc2)cc1NNC(=O)OC(C)C,AC50,[1],50 µM (active)
same,outcome,[2],inactive
CC(C)=CC1C(C(=O)OCc2coc(Cc3ccccc3)c2)C1(C)C (stereo unspecified),outcome,[1],inactive
same,outcome,[2],inactive
CC1(C)CCC(=Cc2ccc(Cl)cc2)C1(O)Cn1cncn1 (stereo unspecified),outcome,[10],inactive
CCOP(=O)(OCC)Oc1nc(Cl)c(Cl)cc1Cl,outcome,[1],inactive
same,outcome,[2],inactive
Cc1ccc(N=CN(C)C=Nc2ccc(C)cc2C)c(C)c1,outcome,[1],inactive
same,outcome,[2],inactive
CCOc1nc(F)cc2nc(S(=O)(=O)Nc3c(Cl)cccc3Cl)nn12,outcome,[1],inactive
same,outcome,[2],inactive
CO/N=C(/C1=NOCCO1)c1ccccc1Oc1ncnc(Oc2ccccc2Cl)c1F,AC50,[1],9.92 µM (active)
same,AC50,[2],10.9 µM (active)
